# Inconclusive results are not listed. The source made the active and inactive calls. Calls come from the whole dose curve; as a rule, active = well fitted inhibition curve with a large enough effect; inconclusive = small, poorly fitted or top-dose-only effect; inactive = flat fitted curve, though single readings scatter.
# Test system: astro (control astrocytes)
# Test: Drug repurposing screens with cells derived from glioblastoma tumor samples (AID 1345199); note: nearly all actives have a fitted effect of over 40% in size
# Conditions: viability, ATP luminescence, 48 h; series mostly up to 45.9 µM; activity, negative = cell killing: at the top concentration
# Experimental: CD133+ cells were isolated from GBM patient biopsies and cultured as neurospheres. Neurospheres from four patients were used to screen the NCATS pharmaceutical collection (NPC) library of approved drugs and bioactive compounds. […] The neurospheres were incubated with drugs for 48 hours in 1536-well format, then assayed with an ATP content cell viability assay. […] These hits were cherry picked to confirm activity in the four original GBM lines screened plus three other slower growing GMB lines (unable to yield enough cells for a full primary screen). Variable activities of the confirmed primary hits in the different GBM patient lines were observed. The patient line 206 responded to the greatest number of compounds and line 923 responded to the least amount of active compounds.
# % is set by controls: 0 for no effect and ±100 for the full control effect; potency is the fitted concentration of half-maximal effect.
Compound,"activity, negative = cell killing",Potency
CO[C@@]12[C@H](COC(N)=O)C3=C(C(=O)C(C)=C(N)C3=O)N1C[C@@H]1N[C@@H]12,-18.6% (inactive),–
O=P(O)(O)C(O)(Cc1cccnc1)P(=O)(O)O,-20.6% (inactive),–
CC(C)(C#N)c1cc(Cn2cncn2)cc(C(C)(C)C#N)c1,-18.3% (inactive),–
NNC(=O)c1ccncc1,-9.8% (inactive),–
CNNCc1ccc(C(=O)NC(C)C)cc1,-9.39% (inactive),–
CCc1cc(C(N)=S)ccn1,-9.75% (inactive),–
COC(=O)Nc1nc2ccc(Sc3ccccc3)cc2[nH]1,–,631 nM (active)
CN(C)CCc1c[nH]c2ccc(CS(=O)(=O)N3CCCC3)cc12,-14.1% (inactive),–
C[C@@H](CN1CC(=O)NC(=O)C1)N1CC(=O)NC(=O)C1,-16.3% (inactive),–
COC(c1ccccc1)(c1ccccc1)[C@H](Oc1nc(C)cc(C)n1)C(=O)O,-12% (inactive),–
CC(C)C[C@H](NC(=O)[C@H](CCc1ccccc1)NC(=O)CN1CCOCC1)C(=O)N[C@@H](Cc1ccccc1)C(=O)N[C@@H](CC(C)C)C(=O)[C@@]1(C)CO1,–,708 nM (active)
O=S(=O)(O)CCS,-13.1% (inactive),–
Nc1nc(F)nc2c1ncn2[C@@H]1O[C@H](CO)[C@@H](O)[C@@H]1O,–,inactive
CC(C)OC(=O)C(C(=O)OC(C)C)=C1SC=CS1,-21% (inactive),–
CN1CCN(c2c(F)cc3c(=O)c(C(=O)O)cn(CCF)c3c2F)CC1,-8.32% (inactive),–
Cc1nnc(NS(=O)(=O)c2ccc(N)cc2)s1,-0.0484% (inactive),–
Nc1[nH]c(=O)ncc1F,-12.5% [at 21.2 µM] (inactive),–
CCN[C@H]1C[C@H](C)S(=O)(=O)c2sc(S(N)(=O)=O)cc21,-12% (inactive),–
Clc1ccccc1CN1CCc2sccc2C1,-13.6% (inactive),–
CC(C(=O)O)c1ccc2c(c1)CC(=O)c1ccccc1S2 (stereo not given),-25.3% (inactive),–

Compound,"activity, negative = cell killing",Potency
CNC1CCCN(c2c(F)cc3c(=O)c(C(=O)O)cn(C4CC4)c3c2OC)C1 (stereo not given),0.157% (inactive),–
COc1cc2c(Nc3ccc(Br)cc3F)ncnc2cc1OCC1CCN(C)CC1,–,14100 nM (active)
CCOC(=O)[C@H](CCc1ccccc1)N[C@H]1CS[C@H](c2cccs2)CN(CC(=O)O)C1=O,-0.268% (inactive),–
CC(C)C1CCC(C(=O)N[C@H](Cc2ccccc2)C(=O)O)CC1 (stereo not given in full),-17.4% (inactive),–
COc1ncnc(NS(=O)(=O)c2ccc(N)cc2)c1OC,-10.6% (inactive),–
O=S(=O)(c1cccc2cnccc12)N1CCCNCC1,-12.6% (inactive),–
CN(C)c1ccc(C(=C2C=CC(=[N+](C)C)C=C2)c2ccc(N(C)C)cc2)cc1,–,2510 nM (active)
O=c1cc(O)c(Cl)c[nH]1,-1.15% (inactive),–
CCC(=O)O[C@]1(C(=O)CCl)[C@@H](C)C[C@H]2[C@@H]3CCC4=CC(=O)C=C[C@]4(C)[C@@]3(F)[C@@H](O)C[C@@]21C,-15.1% (inactive),–
COc1cc(NS(=O)(=O)c2ccc(N)cc2)nc(OC)n1,-2.81% [at 21.2 µM] (inactive),–
NC(=O)c1cccnc1,-11.4% (inactive),–
CCC(=O)O[C@]1(C(=O)SCF)[C@H](C)C[C@H]2[C@@H]3C[C@H](F)C4=CC(=O)C=C[C@]4(C)[C@@]3(F)[C@@H](O)C[C@@]21C,-18.9% [at 21.2 µM] (inactive),–
Cc1ccnc2c1NC(=O)c1cccnc1N2C1CC1,-14.3% (inactive),–
CC(=O)[C@H]1CC[C@H]2[C@@H]3CCC4=CC(=O)CC[C@]4(C)[C@H]3CC[C@]12C,-27.9% (inactive),–
O=C(O)c1cc(=O)[nH]c(=O)[nH]1,-12.8% (inactive),–
CC[C@H](C)C(=O)O[C@H]1C[C@@H](C)C=C2C=C[C@H](C)[C@H](CC[C@@H]3C[C@@H](O)CC(=O)O3)[C@H]21,–,447 nM (active)
Cc1nnc(C(=O)NC(C)(C)c2nc(C(=O)NCc3ccc(F)cc3)c(O)c(=O)n2C)o1,-10.9% (inactive),–
Cc1noc(NS(=O)(=O)c2ccc(N)cc2)c1C,–,inactive
CCN(CC)CCn1c(=O)c(Cc2ccc(OC)cc2)nc2ccccc21,-14% (inactive),–
CC(C)OC(=O)OCOP(=O)(CO[C@H](C)Cn1cnc2c(N)ncnc21)OCOC(=O)OC(C)C,-16.2% (inactive),–
